# Measured values as given in ChEMBL document CHEMBL3433997, “St. Jude Leishmania screening dataset” (2016).
# Molecular target: Solute carrier family 2, facilitated glucose transporter member 1 (Homo sapiens) (UniProt P11166)
# Assay: ST_JUDE_LEISH: Cytotoxicity at 2uM final concentration against transgenic Leishmania Mexicana promastigotes LmGLUT1 that are glucose transport deficient and complemented with the human glucose transporter GLUT1. Activity is measured by DNA content using SYBR green in vitro
# Type: functional
# Solute carrier family 2, facilitated glucose transporter member 1 (Homo sapiens), sequence (P11166 whole entry): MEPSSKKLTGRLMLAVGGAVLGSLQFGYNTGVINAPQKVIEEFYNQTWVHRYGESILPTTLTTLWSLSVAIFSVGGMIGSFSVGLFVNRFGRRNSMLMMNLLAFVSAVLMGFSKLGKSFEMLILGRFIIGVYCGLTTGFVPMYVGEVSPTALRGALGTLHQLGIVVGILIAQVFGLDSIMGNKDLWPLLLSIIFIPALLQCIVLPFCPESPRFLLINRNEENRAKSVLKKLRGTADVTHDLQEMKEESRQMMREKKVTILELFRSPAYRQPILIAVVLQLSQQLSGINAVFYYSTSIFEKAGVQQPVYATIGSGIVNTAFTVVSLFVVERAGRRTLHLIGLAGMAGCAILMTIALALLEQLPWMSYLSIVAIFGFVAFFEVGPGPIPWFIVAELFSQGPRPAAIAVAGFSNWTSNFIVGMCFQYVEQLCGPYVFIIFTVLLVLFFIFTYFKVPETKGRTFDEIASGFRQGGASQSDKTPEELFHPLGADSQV
row,Compound,inhibition
1,NC1CCCN(Cc2ccc(-c3cccc(-c4nc5cc(F)ccc5[nH]4)c3)cc2)C1 (stereo not given),-0.79%
2,c1cc(CNCC2CCCO2)cc(-c2ccc(-c3nc4ccccc4[nH]3)s2)c1 (stereo not given),0.61%
3,O=C(Nc1cccc(C(F)(F)F)c1)c1cccc2nc(C(F)(F)F)[nH]c12,19.4%
4,COc1ccc(S(=O)(=O)NCCC2CCN(CCCCCNC(=O)C=Cc3ccc(Cl)c(Cl)c3)CC2)cc1,2.06%
5,OC(CNc1ccnc(Nc2ccc(Cl)cc2)n1)c1cccc(C(F)(F)F)c1 (stereo not given),1.93%
6,CO/C(=C\C=C\c1cc2cc(Cl)c(Cl)cc2[nH]1)C(=O)NCCCN1CCN(c2cccc(CCO)c2)CC1,-0.14%
7,O=C(NCC1CCN(Cc2ccc(F)cc2)C1)c1cc(-c2cccc(C(F)(F)F)c2)cs1 (stereo not given),-0.31%
8,CCCCCCCN1CC[C@@H](CCCc2ccnc3ccc(OCC4CCCNC4)cc23)[C@@H](CC)C1 (stereo not given in full),4.6%
9,COc1ccc2nccc([C@@H](O)CN3CCC(NCc4cc5cc(OC(F)(F)F)ccc5[nH]4)CC3)c2c1,9.94%
10,CNCCNCc1ccc(-c2ccc(-c3nc4ccccc4[nH]3)s2)cc1,3.78%
11,O=C(NCCN1CCCCC1)c1cccc(Nc2nccc(Nc3ccc(Oc4ccccc4)cc3)n2)c1,-0.01%
12,CCn1c(SCc2ccccc2)nc2c1c(=O)[nH]c(=O)n2C,-0.07%
13,CCc1nn2c(Nc3ccncc3)cc(C)nc2c1-c1ccccc1,3.36%
14,CCOc1c(CNCCCNc2cc(=O)c3ccccc3[nH]2)cc(I)cc1C(C)(C)C,-0.21%
15,COC(=O)c1ccc(NC(=O)Nc2cccc(CCNCc3ccccc3)c2)cc1,-0.06%
